Article PMC5540273 (PLoS ONE, 2017)
Read-outs that look alike come from different tables or passages of the source.

Key:
CSNK1G1 = settings: concentration: 1 μM,replicates: in singlicate; n = 1
CSNK1G2 = settings: concentration: 1 μM,replicates: in singlicate; n = 1
CSNK1G3 = settings: concentration: 1 μM,replicates: in singlicate; n = 1
CSNK2A1 = settings: n = 1
CSNK2A2 = settings: n = 1
CTK = test system: T1, CTK; settings: concentration: 1 μM,replicates: in singlicate; n = 1
T1 construct: gene MATK

DAPK1 = settings: concentration: 1 μM,replicates: in singlicate; n = 1
DAPK2 = settings: concentration: 1 μM,replicates: in singlicate; n = 1
DAPK3 = settings: concentration: 1 μM,replicates: in singlicate; n = 1
DCAMKL1 = test system: T2, DCAMKL1; settings: concentration: 1 μM,replicates: in singlicate; n = 1
T2 construct: gene DCLK1

[1] = concentration: 1 μM,replicates: in singlicate
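Note: KINOMEscan kinase panel screen.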

Structure (SMILES) | %Inh (CSNK1G1) | %Inh (CSNK1G2) | %Inh (CSNK1G3) | %Inh (CSNK2A1; [1]) | %Inh (CSNK2A2; [1]) | %Inh (CTK) | %Inh (DAPK1) | %Inh (DAPK2) | %Inh (DAPK3) | %Inh (DCAMKL1) | %Inh (CSNK2A1; 1 µM) | %Inh (CSNK2A2; 1 µM)
CN(c1cccc(CNc2nc(Nc3ccc4c(c3)CC(=O)N4)ncc2C(F)(F)F)c1)S(C)(=O)=O | 0% | 5% | 16% | 35% | 44% | 0% | 35% | 0% | 1% | 55% | – | –
CS(=O)(=O)Nc1ccc(-c2ccnc3[nH]ccc23)cc1 [GSK993273] | 0% | 0% | 17% | 0% | 16% | 0% | 73% | 54% | 89% | 6% | – | –
COc1cccc(CNC(=O)NC2CCN(c3ccnc(Nc4cc(OC)c(OC)c(OC)c4)n3)C2)c1 (centres unmarked) [GSK1379765] | 0% | 0% | 27% | 3% | 0% | 0% | 0% | 0% | 14% | 19% | – | –
COC(=O)c1cccc(NC(=O)NC2CCN(c3ccnc(Nc4cc(OC)c(OC)c(OC)c4)n3)C2)c1 (centres unmarked) [GSK1379767] | 16% | 0% | 19% | 1% | 29% | 0% | 2% | 0% | 21% | 4% | – | –
O=C(Nc1ccc(Oc2ccc3nc(NC(=O)C4CC4)cn3n2)c(F)c1)c1cccn(-c2ccccc2)c1=O | 0% | 0% | 30% | 0% | 0% | 0% | 0% | 0% | 14% | 4% | – | –
COc1ccc(Nc2nccc(N3CCC(NC(=O)c4cccc(C#N)c4)C3)n2)cc1 (centres unmarked) [GSK1379730] | 3% | 0% | 0% | 0% | 0% | 0% | 0% | 0% | 4% | 8% | – | –
CN(c1ccccc1CNc1nc(Nc2ccc3c(c2)CC(=O)N3)ncc1C(F)(F)F)S(C)(=O)=O | 0% | 0% | 13% | 70% | 92.7% | 0% | 4% | 24% | 28% | 21% | – | –
NC(=O)Nc1sc(-c2ccc(F)cc2)cc1C(N)=O [GW789449] | 0% | 0% | 0% | 49% | 81% | 22% | 32% | 0% | 38% | 0% | – | –
COC(=O)Nc1nc2cc(Oc3ccc(NC(=O)Nc4cc(C(F)(F)F)ccc4Cl)cc3)ccc2[nH]1.Cl [GW697465] | 0% | 0% | 8% | 0% | 0% | 0% | 2% | 0% | 0% | 0% | – | –
Cc1ccc2c(-c3ccnc(Nc4ccc(C(F)(F)F)cc4)n3)cnn2n1 [GW819776] | 0% | 14% | 0% | 18% | 35% | 24% | 19% | 0% | 25% | 34% | – | –
C[C@@H]1CCN(C(=O)N2CCCC2)C[C@@H]1N(C)c1ncnc2[nH]ccc12 | 2% | 0% | 0% | 35% | 5% | 19% | 23% | 0% | 9% | 46% | – | –
COc1cc2ncn(-c3cc(OCC4CCCCC4)c(C(N)=O)s3)c2cc1OC [GSK204559] | 12% | 9% | 32% | 1% | 22% | 0% | 35% | 30% | 64% | 2% | – | –
FC(F)(F)c1cc(Br)cc(Nc2nccc(-c3cnn4ncccc34)n2)c1 [GW810578] | 13% | 31% | 0% | 0% | 32% | 0% | 2% | 1% | 18% | 19% | – | –
COc1cccc(OC)c1C(=O)Nc1cccc(-c2nn3ccccc3c2-c2ccnc(Nc3cccc(F)c3)n2)c1 [GSK361065] | 14% | 17% | 3% | – | – | 21% | 10% | 6% | 0% | 16% | 0% | 23%
Cc1ccc(C(=O)Nc2ccc(Oc3ccc4nc(NC(=O)C5CC5)cn4c3)c(F)c2)c(=O)n1-c1ccccc1 | 2% | 0% | 0% | 0% | 0% | 0% | 0% | 0% | 2% | 2% | – | –
Cn1ccc2ncnc(Oc3ccc(NC(=O)Nc4ccnc(C(F)(F)F)c4)c(Cl)c3)c21 | 0% | 9% | 0% | 0% | 10% | 0% | 7% | 0% | 0% | 4% | – | –
C[C@@H](Oc1cc(-n2cnc3cc(-c4cnn(C)c4)ccc32)sc1C(N)=O)c1ccccc1Cl [GSK580432] | 30% | 0% | 15% | 7% | 67% | 0% | 75% | 43% | 34% | 10% | – | –
